Data: a collection of fitness landscapes (doi:10.1126/science.1257360)
Over roughly 140,000 sequences, “enrichment ratio after two sorts for PhoP signalling” has its median near 0; the highest 2% begin near 11. Many of the other results were omitted from the sample, so the highest values are more common in it than they were.

B1: PhoQ; a variant is named by its letters at X, in order, P23837 (parent)
chain: MKKLLRLFFPLSLRVRFLLATAAVVLVLSLAYGMVALIGYSVSFDKTTFRLLRGESNLFYTLAKWENNKLHVELPENIDKQSPTMTLIYDENGQLLWAQRDVPWLMKMIQPDWLKSNGFHEIEADVNDTSLLLSGDHSIQQQLQEVREDDDDAEMTHSVAVNVYPATSRMPKLTIVVVDTIPVELKSSYMVWSWFIYVLSANLLLVIPLLWVAAWWSLRPIEALAKEVRELEEHNRELLNPATTRELTSLVRNLNRLLKSERERYDKYRTTLTDLTHSLKTPLXXLQXXLRSLRSEKMSVSDAEPVMLEQISRISQQIGYYLHRASMRGGTLLSRELHPVAPLLDNLTSALNKVYQRKGVNISLDISPEISFVGEQNDFVEVMGNVLDNACKYCLEFVEISARQTDEHLYIVVEDDGPGIPLSKREVIFDRGQRVDTLRPGQGVGLAVAREITEQYEGKIVAGESMLGGARMEVIFGRQHSAPKDE

Variants of: B1
Experiment: enrichment ratio after two sorts for PhoP signalling (ratio (wild type AVST 3.29)); higher = more functional
Details: with PhoP (E. coli)

Variant | enrichment ratio
TWHD | ≤ 0.25
YYAE | ≤ 0.25
KCKS | ≤ 0.25
HTMI | 1.06
WRCP | ≤ 0.25
FWNS | ≤ 0.25
AVCK | 16.2
AVWR | ≤ 0.25
AVMH | 11.8
AVSH | 12.4
AVCC | 8.73
AVWM | ≤ 0.25
AVTM | 12.4
AVGM | 3.94
AVPM | 1.53
AVTH | 9.18
AVAM | 3.19
AVCV | 5.84
MFGF | ≤ 0.25
LYKG | ≤ 0.25
ASIY | 3.82
VFVG | ≤ 0.25
DYAM | ≤ 0.25
DHDS | ≤ 0.25
AVCH | 13

Variant | enrichment ratio
PVCG | ≤ 0.25
TVAH | 3.22
FVCM | 2.91
AVTI | 10.4
AVCG | 16
AVAH | 13.4
NVCG | ≤ 0.25
AVAT | ≤ 0.25
NVCM | ≤ 0.25
AVCM | 15.4
NVCH | ≤ 0.25
DWKH | ≤ 0.25
QWAC | ≤ 0.25
PYDI | ≤ 0.25
SRND | ≤ 0.25
DGIY | ≤ 0.25
KFTT | ≤ 0.25
MWVS | ≤ 0.25
NKPN | ≤ 0.25
STYR | ≤ 0.25
AVCE | ≤ 0.25
AVCI | 21.8
AVCS | 8.99
RVVQ | ≤ 0.25
VRPL | ≤ 0.25

Variant | enrichment ratio
IQLV | ≤ 0.25
AQIQ | 27.9
AEFQ | 3.73
ACVQ | 2.26
AEIA | 15.4
AQQQ | ≤ 0.25
ACHP | ≤ 0.25
AEIE | ≤ 0.25
AEIQ | 24.4
ACIQ | 11.8
AEHP | ≤ 0.25
AEIV | 4.76
AQHP | ≤ 0.25
KAHK | ≤ 0.25
LFVQ | ≤ 0.25
MTRG | ≤ 0.25
YDCD | ≤ 0.25
TFDY | ≤ 0.25
SERL | ≤ 0.25
WHLP | ≤ 0.25
KMMG | ≤ 0.25
AEIS | 10.8
AEIM | 15.7
ADIQ | 21.4
AKIQ | ≤ 0.25

Variant | enrichment ratio
AENL | ≤ 0.25
AEPM | 0.861
AEII | 16.4
AEIL | 28.2
AEYL | 6.74
AHIQ | ≤ 0.25
AEIT | 2.48
THTQ | 1.45
EWAP | ≤ 0.25
GFIS | ≤ 0.25
LHFN | ≤ 0.25
NVLT | ≤ 0.25
SCYK | ≤ 0.25
DWIV | ≤ 0.25
KRHG | ≤ 0.25
NHPL | ≤ 0.25
KIDW | ≤ 0.25
GARI | ≤ 0.25
QYLE | ≤ 0.25
FEPL | ≤ 0.25
QDSM | ≤ 0.25
QQSM | 13.3
QRSM | ≤ 0.25
TPSM | ≤ 0.25
QSSM | 15.9

Variant | enrichment ratio
QPSM | ≤ 0.25
QIAI | 2.26
SIKG | ≤ 0.25
LGAF | ≤ 0.25
VRDP | ≤ 0.25
HMSS | ≤ 0.25
PMDA | ≤ 0.25
SGTA | 7.55
SGWG | ≤ 0.25
SGTI | 16.7
SGTS | 7.16
SGDG | ≤ 0.25
SGTG | 15.9
AGFW | ≤ 0.25
VWNV | ≤ 0.25
GLKA | ≤ 0.25
ENWV | ≤ 0.25
NKIG | ≤ 0.25
PDHR | ≤ 0.25
NAML | ≤ 0.25
TAML | 25.8
KAML | ≤ 0.25
HRML | ≤ 0.25
HYML | ≤ 0.25
HTML | 11.7

Variant | enrichment ratio
DPPS | ≤ 0.25
TQCY | 15.8
IQCY | ≤ 0.25
SRCY | ≤ 0.25
MECY | 4.09
DWCY | ≤ 0.25
SNCY | 7.63
QECY | ≤ 0.25
SQCY | 12.2
SECY | 13.7
RNCY | ≤ 0.25
KYCY | ≤ 0.25
TECY | 16.2
GSCQ | 8.75
GDAQ | ≤ 0.25
TRTV | 9.35
SEWD | ≤ 0.25
KVEG | ≤ 0.25
LQIG | ≤ 0.25
FQTT | ≤ 0.25
TTTT | 12.1
KYTT | ≤ 0.25
YTTT | ≤ 0.25
MKTT | ≤ 0.25
EQTT | ≤ 0.25

Variant | enrichment ratio
TKTT | 11.6
SRTT | ≤ 0.25
SETT | 12.6
TQTT | 23.1
LTTT | ≤ 0.25
AKTT | 3.25
YAIP | ≤ 0.25
IDRF | ≤ 0.25
ATER | ≤ 0.25
NGCY | ≤ 0.25
PIGE | ≤ 0.25
SMQQ | ≤ 0.25
IGVV | ≤ 0.25
ISAV | 0.486
ADQP | ≤ 0.25
APWD | ≤ 0.25
PTFA | ≤ 0.25
KRKW | ≤ 0.25
MIGL | 1.45
KSTT | ≤ 0.25
MMTT | ≤ 0.25
SITT | 6.9
SQTT | 11.4
FCTT | ≤ 0.25
KCTT | ≤ 0.25

Variant | enrichment ratio
VCTT | ≤ 0.25
TSTT | 15.1
ICTT | 11.9
SPTT | ≤ 0.25
SCTT | 11.4
LCTT | ≤ 0.25
GPRY | ≤ 0.25
TYWS | ≤ 0.25
LGDG | 0.39
IKPA | ≤ 0.25
YKHD | ≤ 0.25
TNPV | ≤ 0.25
YHGA | ≤ 0.25
NSAQ | ≤ 0.25
LTAQ | ≤ 0.25
FDAQ | ≤ 0.25
KSAQ | ≤ 0.25
TSAQ | 19.6
TDAQ | 13.4
EETH | ≤ 0.25
